TDP1 cell noCPT = qHTS for Inhibitors of human tyrosyl-DNA phosphodiesterase 1 (TDP1): qHTS in cells in absence of CPT; AID 686978, 2013; Potency, µM (top dose mostly 46.2 µM), for the others: at the top dose activity change, negative = growth inhibition, usual class: inhibitors; DT40 Tdp1-/- hTDP1 cells, no CPT, ATP luminescence, 48 h; 420,000 tested, 15% active; further: potency means the concentration at half of the fitted maximal effect; nearly all actives have a fitted effect of over 55% in size
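DT40 Tdp1-/-;hTDP1 cells, no CPT (DMSO vehicle only), 400 cells/well; compounds pin-transferred; ≥48 hr, 37 °C; CellTiter-Glo 30 min RT dark, luminescence read.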
ELG1 DNA repair = qHTS screen for small molecules that inhibit ELG1-dependent DNA repair in human embryonic kidney (HEK293T) cells expressing luciferase-tagged ELG1. HEK293T ELG1-luciferase reporter, luminescence, 16 h; DNA damage induced by 5-fluorouridine. Potency, µM (series often up to 46.1 µM), for the others: at the highest dose activity change, negative = inhibition, hits mostly inhibitors. 330,000 tested, 2.3% active; further: potency means the concentration at half of the fitted maximal effect; nearly all actives have a fitted effect of over 55% in size
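Quantitative HTS, concentration-response format. 2,000 cells/well co-treated with 5-fluorouridine and compound, 16 hr in 5% CO2 at 37 °C; ONE-Glo luminescence read after 30 min.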
HT1080 IDH1KD tx = qHTS for induction of synthetic lethality in tumor cells producing 2HG: qHTS for the HT-1080-IDH1KD cell line. 360,000 tested, 2% active. Potency, µM (highest dose often 46.1 µM), for inactives: at the top dose activity, negative = toxicity, usual class: cytotoxic. HT-1080 IDH1 knockdown viability, ATP luminescence, 48 h;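 further: potency means the concentration at half of the fitted maximal effect; 0% = DMSO wells and -100% = cell-free medium wells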
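In this qHTS, HT-1080 cells depleted of IDH1 are exposed for 48 h at 37 °C to compound titrations. Toxicity is scored from CellTiter-Glo luminescence, with DMSO as full viability and medium alone as none.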
DT40 TDP1 CPT = qHTS for Inhibitors of human tyrosyl-DNA phosphodiesterase 1 (TDP1): qHTS in cells in presence of CPT; chicken DT40 Tdp1-/-;hTDP1 cells + 20 nM CPT, ATP luminescence, 48 h; Potency, µM (highest dose often 46.2 µM), for the others: at the top dose activity change, negative = growth inhibition, most hits filed as inhibitors; 420,000 tested, 12% active; AID 686979, 2013; further: potency means the concentration at half of the fitted maximal effect; nearly all actives have a fitted effect of over 55% in size
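Chicken DT40 Tdp1-/- cells stably complemented with human TDP1 were seeded at 400 cells/well in medium containing 20 nM camptothecin, exposed to pin-transferred compounds, and grown at 37 °C for at least 48 hr. Viability was read as ATP luminescence.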
HT1080NT lethal = qHTS for induction of synthetic lethality in tumor cells producing 2HG: qHTS for the HT-1080-NT fibrosarcoma cell line. HT-1080-NT fibrosarcoma viability, CellTiter-Glo ATP luminescence, 48 h. Potency, µM (series often up to 46.1 µM), for the others: at the top dose activity, negative = less viability, usual class: cytotoxic. 360,000 tested, 1.6% active. AID 686970, 2013;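 further: NT is the 2HG producing partner of a matched IDH1 knockdown line; potency means the concentration at half of the fitted maximal effect; 0% = DMSO-treated cells and -100% = media-only wells without cells; nearly all actives have a fitted effect of over 55% in size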
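Fibrosarcoma NT cells, 750 per well in 5% FBS RPMI, were exposed to compound for 48 hours. Viability: CellTiter-Glo luminescence.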
IL1B secr inh = qHTS for Inhibitors of Inflammasome Signaling: IL-1-beta AlphaLISA Primary Screen; THP-1 LPS/ATP IL-1B secretion, AlphaLISA, 16 h; stronger effect = lower value; activity change, % at 57.5 µM; 360,000 tested, 4.7% active; in the data active means activity change below about -50%; inconclusive means mostly about -30% to -49%
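THP-1 cells pretreated 1 hr with compounds (up to 57.5 uM final), then stimulated with LPS (250 ng/mL final) plus ATP (1.25 mM final); secreted IL-1B measured by AlphaLISA after 16 hr, decreased signal indicating inhibition.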
Active calls of the source: *; ? = inconclusive; nt = no result given. An excerpt weighted towards active compounds, which were near 19% of everything screened. Unless noted, the call rests on the fitted dose curve; in most records, active means well fitted curve in the direction sought with a large enough effect; inconclusive means small, poorly fitted or top-dose-only effect, or another doubt; inactive means no such curve, though single readings can be large; an effect the other way counts as inactive or inconclusive. Unless noted, on the % scale 0 is the no-effect control and ±100 the full control effect.

SMILES	TDP1 cell noCPT	ELG1 DNA repair	HT1080 IDH1KD tx	DT40 TDP1 CPT	HT1080NT lethal	IL1B secr inh
COCCn1c(C)cc(C(=O)COc2nc3ccccc3nc2C)c1C	14.6µM*	23.1µM*	-29.3%	16.4µM*	-11.9%	-18.4
COc1ccc(NC(=O)N2CCCC3(CCN(C(=O)c4cccc(F)c4)CC3)C2)cc1	-22.7%	nt	nt	-2.2%	nt	nt
O=C(NC(=S)N(Cc1ccccc1)Cc1ccccc1)c1ccccc1F	?	?	-11.1%	?	-12.4%	12.1
Cc1ccc(Sc2sc(=O)n(C)c2S(=O)(=O)c2ccc(C)cc2)cc1	20.6µM*	-13.3%	3.8%	?	16.0%	4.2
Cc1ccc(OCC(=O)N/N=C\c2c(C)n(C)c3ccccc23)c([N+](=O)[O-])c1	18.4µM*	?	?	?	-29.2%	?
C/C(=N/NC(=O)CNC(=O)c1ccc2c(c1)OCO2)c1ccc2c(c1)CCCC2	-19.1%	11.9%	?	8.2%	-5.1%	-50.2*
COc1ccc(S(=O)(=O)/N=C2/C=CC(=O)C(C)=C2C)cc1	1.64µM*	0.4%	-7.6%	1.84µM*	-9.8%	49.7
CC(OC(=O)Cc1n[nH]c(=O)c2ccccc12)C(=O)N(C)c1ccccc1 (stereo unspecified)	16.4µM*	nt	?	8.2µM*	?	5.1
COc1ccc(CNc2nc3c(S(=O)(=O)c4ccccc4)nnn3c3ccc(Cl)cc23)cc1	-26.7%	nt	nt	?	nt	nt
Cc1[nH]n(-c2ccccc2)c(=O)c1N=Nc1c(O)cc(S(=O)(=O)N(C)C)c2ccccc12	6.51µM*	4.11µM*	9.2µM*	6.51µM*	?	120.4
CC(=O)c1nn(-c2ccccc2)cc1C(=O)c1ccc(C)cc1	23.1µM*	nt	-0.5%	?	-1.8%	-0.4
COc1cccc(S(=O)(=O)Nc2ccc3c(c2)[C@H]2C[C@H](CC(=O)N[C@@H](C)c4ccccc4)O[C@H](CO)[C@H]2O3)c1	14.6µM*	nt	-0.7%	?	-10.4%	-14.9
Cc1ccc(-c2cnc(C(O)c3ccc(Cl)cc3C)[nH]2)cc1 (stereo unspecified)	?	nt	-21.2%	23.1µM*	-18.6%	-17.9
CCOc1cc(C(=S)N2CCCC2)ccc1O	-3.0%	13.1%	10.5%	-1.8%	19.7%	10.1
COc1cccc(N2CCN(C(=O)C3CCCN(S(=O)(=O)c4cccc5nsnc45)C3)CC2)c1 (stereo unspecified)	9.2µM*	nt	nt	9.2µM*	nt	nt
CCOc1cccc2sc(N(CCCN(C)C)C(=O)c3ccc(S(=O)(=O)N4CCc5ccccc5C4)cc3)nc12	?	?	-4.6%	?	-18.3%	?
C/C(=N\NC(=O)CNc1cccc(C(F)(F)F)c1)c1cccs1	?	12.4%	-0.3%	9.5%	-20.8%	-6.7
COc1ccc(NCC(O)Cn2c(C)c(C)c3ccccc32)cc1 (stereo unspecified)	?	?	?	?	-12.7%	-172.7*
COCCn1nnnc1CN(CCc1ccccc1)Cc1cc2ccc(C)cc2[nH]c1=O	25.9µM*	?	-0.3%	?	-2.1%	0.0
c1ccc(CN2CCc3[nH]c4ccccc4c3C2)cc1	?	nt	-1.5%	-21.3%	-0.3%	-3.1
Nc1ncnc2c1ncn2[C@@H]1O[C@H](C(=O)NS(=O)(=O)c2cccc(F)c2)[C@@H](O)[C@H]1O	5.8%	nt	4.8%	2.5%	2.8%	8.8
Cc1cccc(NC(=O)c2nc[nH]c2C(=O)NCCCCNC(=O)c2[nH]cnc2C(=O)Nc2cccc(C)c2)c1	20.6µM*	5.17µM*	8.3%	14.6µM*	2.4%	26.7
CC(NC(=O)c1cc(F)ccc1F)c1nnc2n1CCN(Cc1ccco1)CC2 (stereo unspecified)	16.9%	nt	nt	20.2%	nt	nt

Screening data: PubChem, National Center for Advancing Translational Sciences (NCATS)
